Source: PubChem
MEKK2 mut-MEK5 = signal of MEK5 binding to mutant human MEKK2 PB1 domain | bead flow cytometry, Alexa488-MEK5 binding to MEKK2 mutant | percent response, % at 10 µM | actives 0.35% (n = 290,000) | AID 1530; in the data active means percent response above about 24%, passing the limit was not always enough
MEKK2wt PB1 HTS = raises or lowers MEK5 binding to wildtype human MEKK2 PB1 domain | bead flow cytometry, Alexa488-MEK5 binding to MEKK2 WT; actives lie on both sides | Q9Y2U5 | AID 1531 | actives 1.1% (n = 290,000) | binding response (% of control), % at 10 µM; in the data active means binding response below about 67% or above about 130%
MEKK3 PB1 HTS = MEKK3-MEK5 PB1 interaction, increase or decrease; binding response (% of control), % at 10 µM; bead-based flow cytometry, Alexa488-MEK5 binding to MEKK3; actives lie on both sides; 0 = blocked by unlabeled MEK5, 100 = vehicle; Q99759; AID 1529; actives 1.4% (n = 290,000);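 active means binding response more than 3 SD above or below the average of its plate-row segment, actives on both sides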;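 further: Alexa488 bead fluorescence after subtracting the streptavidin-only scavenger bead signal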
Target sequence (Q99759 whole entry, looked up): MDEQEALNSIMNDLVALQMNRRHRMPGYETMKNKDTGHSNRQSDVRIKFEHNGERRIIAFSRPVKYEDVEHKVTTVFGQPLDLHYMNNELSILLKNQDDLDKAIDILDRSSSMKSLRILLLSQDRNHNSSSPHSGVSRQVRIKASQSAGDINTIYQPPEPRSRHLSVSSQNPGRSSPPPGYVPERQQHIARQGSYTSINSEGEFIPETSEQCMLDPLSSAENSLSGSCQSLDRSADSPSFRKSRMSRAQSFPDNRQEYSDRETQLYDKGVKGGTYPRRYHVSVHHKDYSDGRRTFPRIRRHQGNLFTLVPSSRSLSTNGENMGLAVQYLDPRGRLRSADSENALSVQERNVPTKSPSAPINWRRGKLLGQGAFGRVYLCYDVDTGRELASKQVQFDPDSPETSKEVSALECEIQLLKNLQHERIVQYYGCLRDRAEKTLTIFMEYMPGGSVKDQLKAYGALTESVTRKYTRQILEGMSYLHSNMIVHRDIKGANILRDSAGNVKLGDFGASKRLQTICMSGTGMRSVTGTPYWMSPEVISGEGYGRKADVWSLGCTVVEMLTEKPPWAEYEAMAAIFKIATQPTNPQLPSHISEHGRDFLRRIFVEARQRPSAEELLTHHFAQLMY
GRK2 aptamer HTS = human GRK2 inhibition via aptamer displacement; bead flow cytometry, FAM-aptamer displacement from GRK2; AID 488847; actives 0.59% (n = 330,000); inhibition of aptamer binding, % at 10 µM;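 active means inhibition of aptamer binding above 40%, roughly 3 SD of noise, on plates passing a quality check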;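 further: median bead fluorescence of bound FAM aptamer so fluorescent compounds give negative values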
GRK2 inh confirm = human GRK2 inhibition confirmation, cherry pick 1. shares compounds with GRK2 aptamer HTS. bead-bound GRK2, FAM-aptamer displacement, flow cytometry. actives 4% (n = 2,000). aptamer displacement, % at 10 µM;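 active means aptamer displacement above 40%, near three times the noise of non-fluorescent compounds, on plates passing quality checks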;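 further: negative values mostly reflect intrinsic compound fluorescence rather than true enhancement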
Aptamer quench = counter-screen for GRK2 aptamer inhibitors: fluorescent aptamer quenchers | shares compounds with GRK2 aptamer HTS | Fluorescent RNA aptamer beads, quenching, flow cytometry; stronger effect = higher value | fluorescence change (kMESF span), kMESF (test concentration not listed) | 110 tested, under 10 active | AID 504521;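 active means compounds whose bead fluorescence drops by more than 37 kMESF across the dose range, marking them as dye quenchers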
FAM quench CP1 = aptamer fluorescence quenching in GRK2 counter-screen. Carboxyfluorescein RNA aptamer on beads, flow cytometry quenching; stronger effect = lower value. shares compounds with GRK2 aptamer HTS. fluorescence response (% of DMSO), % at 10 µM. 2,000 tested, under 10 active;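 active means compounds that quench the bead-bound fluorescent RNA probe, cutting fluorescence to under half of the solvent control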;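 further: counterscreen run without GRK2 so only probe quenching by compound is measured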
GRK2 CP2 = confirmation of human GRK2 inhibitors binding RNA aptamer site; AID 504782; bead-bound GRK2, FAM-aptamer displacement, flow cytometry; inhibition of aptamer binding, % at 10 µM; 360 tested, under 10 active; shares compounds with GRK2 aptamer HTS;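 active means inhibition of aptamer binding above 40%, about triple the noise seen with nonglowing compounds, on plates passing quality control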;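 further: negative values mostly come from compounds that fluoresce themselves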
Aptamer quench 2 = quenches fluorescent RNA aptamer, GRK2 hit artifact | 25 tested, under 10 active | Streptavidin beads, FAM-RNA aptamer fluorescence quenching, flow cytometry | change in fluorescence (kMESF span), kMESF (concentration not given with the values) | shares compounds with GRK2 aptamer HTS;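 active means compounds quenching the bead-bound labeled aptamer, with fluorescence dropping by more than 37 kMESF over the dose range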
FAM quench SP = aptamer fluorescence quenching in GRK2 counter-screen | shares compounds with GRK2 aptamer HTS | carboxyfluorescein RNA aptamer beads, flow cytometry quenching; stronger effect = lower value | fluorescence response vs DMSO, % at 10 µM | 360 tested, under 10 active | AID 588494;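 active means response vs DMSO under 50%, meaning signal dropped by over half, treated as fluorescence quencher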;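 further: labelled aptamer on streptavidin beads without GRK2 as a quench counter-screen; 100% = bead fluorescence of DMSO wells and lower means quenching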
FAM quench DR = quenches fluorescent RNA aptamer, GRK2 hit artifact; shares compounds with GRK2 aptamer HTS; Bead-bound FAM RNA aptamer fluorescence quenching, flow cytometry; stronger effect = lower value; fluorescence ratio to DMSO, % at 11.1 µM; 35 tested, under 10 active; AID 588496;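 active means compounds that dim the fluorescent label, raw bead signal shifting by over 33 units between lowest and highest dose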
An asterisk follows results filed as active; x = no result shown. Sampled rows, rich in hits. Any-hit rate of the full collection: about 2.5%.

SMILES	MEKK2 mut-MEK5	MEKK2wt PB1 HTS	MEKK3 PB1 HTS	GRK2 aptamer HTS	GRK2 inh confirm	FAM quench CP1	others
COc1ccc(OC)c(-n2c(SC)nnc2-c2c[nH]c3ccccc23)c1	15.0	110.0	109.0	100.0*	-2.7	99.2
Nc1ccc(O)c(C(=O)O)c1	5.0	109.0	111.0	1.0	x	x
COc1cc2nc(Nc3ccc(F)cc3)nc(N)c2cc1OC	22.0	133.0	105.0	0.0	x	x
CN(C)S(=O)(=O)c1cccc(-c2nn(-c3ccccc3)cc2/C=C2\SC(=S)NC2=O)c1	0.0	77.0	87.0	2.0	x	x
CCN(CC)S(=O)(=O)c1ccc(NS(=O)(=O)c2ccc3oc(=O)[nH]c3c2)cc1	3.0	107.0	100.0	3.0	x	x
C=CCn1c(SCC(=O)NC)nc2sc3c(c2c1=O)CCC3	x	x	x	1.0	x	x	GRK2 CP2=16.8;FAM quench SP=99.0
O=C(NCCc1c[nH]c2ccccc12)c1ccc([N+](=O)[O-])cc1	4.0	99.0	99.0	41.0*	x	x	GRK2 CP2=19.1;FAM quench SP=100.0
CCOc1ccc(NC(=O)c2c3c(nc4ccccc24)CCC3)cc1	-5.0	92.0	95.0	0.0	x	x
O=C(CCN1C(=O)/C(=C\c2cccs2)SC1=S)Nc1ccc(C(=O)O)cc1	3.0	97.0	101.0	1.0	x	x
CC(C)(C)NC(=O)COC(=O)CCC(=O)c1ccc(F)cc1	-4.0	93.0	98.0	99.0*	0.3	101.2
COc1ccc(Cc2cc(NCc3ccccc3)c3ncn(C(C)C)c3c2)cc1	x	x	x	97.0*	x	x	GRK2 CP2=-24.2;FAM quench SP=101.0
CCN(CC)CCN(C(=O)c1ccc(Br)s1)c1nc2cc3c(cc2s1)OCO3	14.0	125.0	104.0	0.0	x	x
CCOc1ccccc1OCCCC(=O)OCC(=O)Nc1cccc(Cl)c1	18.0	114.0	101.0	81.0*	-1.2	102.5
O=C(Nc1ccccc1)N1CCCN(c2ccc(C(F)(F)F)cc2[N+](=O)[O-])CC1	4.0	107.0	104.0	0.0	x	x
Cc1nnc(SCC(=O)Nc2nc3c(s2)CC(C)CC3)s1 (stereo not drawn)	2.0	102.0	105.0	0.0	x	x
Cn1cnnc1SCC(=O)Nc1ccccc1Oc1ccccc1	-4.0	96.0	102.0	50.0*	1.4	94.3
CCCCCC(=O)Nc1ccc(S(=O)(=O)Nc2cc(OC)nc(OC)n2)cc1	4.0	103.0	98.0	0.0	x	x
O=C(CSc1cnc2ccccc2n1)NC1CCCC1	-6.0	98.0	96.0	81.0*	-3.0	97.6
CCN1C(=O)/C(=C2\SC(=S)N(NC(=O)c3cccnc3)C2=O)c2ccccc21	2.0	105.0	102.0	1.0	x	x
C=CCNC(=O)CSc1nc2sc3c(c2c(=O)n1CCC)CCC3	1.0	97.0	102.0	3.0	x	x
CCN(CC)c1ccc(/C=N/Nc2cccc(C)c2)c(O)c1	5.0	109.0	100.0	0.0	x	x
COc1ccc(-c2csc(N(CCCN(C)C)C(=O)c3cccs3)n2)cc1	12.0	130.0	110.0	0.0	x	x
C=CCn1c(SCC(=O)NCC)nc2sc3c(c2c1=O)CCC3	4.0	106.0	108.0	0.0	x	x	GRK2 CP2=-23.0;FAM quench SP=101.0
COC(=O)CCCC1=CC2=CC(=O)C(C)(OC(=O)c3ccc(Cl)nc3)C(=O)C2=CO1 (stereo not drawn)	-1.0	93.0	93.0	4.0	x	x
Cc1ccc(OCC(=O)c2c(N)n(C)c(=O)n(C)c2=O)c([N+](=O)[O-])n1	x	x	x	77.0*	60.5*	96.4	Aptamer quench=18.6
SMILES	MEKK2 mut-MEK5	MEKK2wt PB1 HTS	MEKK3 PB1 HTS	GRK2 aptamer HTS	GRK2 inh confirm	FAM quench CP1	others
CCOc1ccc(-n2c(SCC(N)=O)nnc2-c2cccnc2)cc1	2.0	96.0	104.0	0.0	x	x
CCOc1ccc(NC(=O)CN(C)C(=O)c2cc(-c3ccco3)nc3ccccc23)cc1OCC	x	x	x	x	1.0	96.2
CC(C)NC(=O)NC(=O)CSc1nnc(COc2ccccc2Cl)o1	9.0	107.0	108.0	71.0*	-2.6	103.4
CCOc1ccccc1NC(=O)CCS(=O)(=O)c1ccc(OC)cc1	-6.0	93.0	94.0	0.0	x	x	GRK2 CP2=-32.9;FAM quench SP=103.0
Cc1cc(C)c2c(c1)NC(C(=O)O)C1CC=CC21 (stereo not drawn)	-8.0	92.0	98.0	93.0*	13.7	101.4
COc1ccc(-c2nc(C#N)c(NCCN(C)C)o2)cc1	-1.0	106.0	99.0	49.0*	-3.6	102.3
Cc1cccc(OCC(=O)NCCCNC(=O)c2ccc(C)nc2)c1	-1.0	95.0	94.0	2.0	x	x
Fc1ccc(C2CCNCC2COc2ccc3c(c2)OCO3)cc1 (stereo not drawn)	-18.0	93.0	86.0	x	x	x
O=C1CNC(=O)/C1=C/c1ccc(O)cc1	-3.0	97.0	100.0	2.0	x	x
NC(=O)c1ccsc1NC(=O)CS(=O)(=O)c1ccccc1	x	x	x	0.0	x	x	GRK2 CP2=9.2;FAM quench SP=98.0
C=CCNC(C(=O)Nc1cccc(OC)c1)c1ccccc1 (stereo not drawn)	-11.0	80.0	91.0	0.0	x	x
O=C(O)C1CCCCC1C(=O)Nc1cccc(Br)c1 (stereo not drawn)	x	x	x	86.0*	92.9*	91.5	Aptamer quench=0.2
O=C(O)c1cccc(Nc2c3ccccc3nc3ccccc23)c1	-7.0	102.0	100.0	51.0*	0.4	94.3
CCCC(C)c1nnc(NC(=O)CS(=O)(=O)Cc2ccccc2)s1 (stereo not drawn)	2.0	100.0	100.0	1.0	x	x
Cc1cc(C)c2sc(N(CCN(C)C)C(=O)c3cc(Cl)sc3Cl)nc2c1	15.0	132.0	108.0	0.0	x	x
CCOC(=O)C(NC(=O)c1cccc(Cl)c1)(OCc1ccccc1)C(F)(F)F (stereo not drawn)	-2.0	93.0	98.0	0.0	x	x
Cc1nn(CCc2nc(-c3ccco3)cs2)c2[nH]c(=O)cc(C(F)(F)F)c12	-2.0	97.0	97.0	3.0	x	x
Cc1cc(N/N=C/c2ccc(F)cc2)nc(NCc2ccccc2)n1	9.0	130.0	100.0	1.0	x	x
O=C(Nn1cnnc1)c1cc(Br)ccc1Cl	2.0	104.0	106.0	53.0*	-1.2	99.6
